In a collection of fitness landscapes (doi:10.1126/science.1257360):
Over roughly 140,000 sequences, “enrichment ratio after two sorts for PhoP signalling” has its median near 0; the highest 2% begin near 11. Shown is part of a subset that was picked to be rich in the highest values.

B1: PhoQ; a variant is named by its letters at X, in order, P23837 (parent)
chain: MKKLLRLFFPLSLRVRFLLATAAVVLVLSLAYGMVALIGYSVSFDKTTFRLLRGESNLFYTLAKWENNKLHVELPENIDKQSPTMTLIYDENGQLLWAQRDVPWLMKMIQPDWLKSNGFHEIEADVNDTSLLLSGDHSIQQQLQEVREDDDDAEMTHSVAVNVYPATSRMPKLTIVVVDTIPVELKSSYMVWSWFIYVLSANLLLVIPLLWVAAWWSLRPIEALAKEVRELEEHNRELLNPATTRELTSLVRNLNRLLKSERERYDKYRTTLTDLTHSLKTPLXXLQXXLRSLRSEKMSVSDAEPVMLEQISRISQQIGYYLHRASMRGGTLLSRELHPVAPLLDNLTSALNKVYQRKGVNISLDISPEISFVGEQNDFVEVMGNVLDNACKYCLEFVEISARQTDEHLYIVVEDDGPGIPLSKREVIFDRGQRVDTLRPGQGVGLAVAREITEQYEGKIVAGESMLGGARMEVIFGRQHSAPKDE

Variants of: B1
Assay: enrichment ratio after two sorts for PhoP signalling (ratio (wild type AVST 3.29)); higher = more functional
Conditions: with PhoP (E. coli)

Variant	enrichment ratio
PGDY	≤ 0.25
QRCP	≤ 0.25
NMAF	≤ 0.25
QMGQ	≤ 0.25
QVAS	≤ 0.25
SKNA	≤ 0.25
DLFK	≤ 0.25
DATT	≤ 0.25
SHNF	9.74
NHNQ	≤ 0.25
TANC	12.1
KANC	≤ 0.25
KDNC	≤ 0.25
IANC	≤ 0.25
TFNQ	13.4
YCNQ	≤ 0.25
TFNC	2.85
THNQ	30.9
FDNC	≤ 0.25
TDNC	13.4
SHNQ	0.892
TNPA	≤ 0.25
VGFR	≤ 0.25
YITS	0.602

Variant	enrichment ratio
ECNN	≤ 0.25
KVKT	≤ 0.25
GNYR	≤ 0.25
DIML	≤ 0.25
TESL	12.5
AESL	11.7
MESL	13.9
AQSL	7.47
NESL	≤ 0.25
MDSL	≤ 0.25
QESL	0.967
MMSL	6.66
AHSL	0.581
RWWS	≤ 0.25
RAAP	≤ 0.25
FFQI	≤ 0.25
NMFS	≤ 0.25
AIQP	≤ 0.25
ERDH	≤ 0.25
TVNI	12.6
PVNI	≤ 0.25
TVNW	≤ 0.25
TVNY	≤ 0.25
FVNS	≤ 0.25

Variant	enrichment ratio
TVNS	18.9
WILF	≤ 0.25
MDWW	≤ 0.25
ACPI	9.4
RIAV	≤ 0.25
HQNT	≤ 0.25
IGGC	≤ 0.25
SHVG	≤ 0.25
THCG	5.77
SHCG	16.6
THMG	2.89
SHMG	17.8
SHMW	0.684
REDG	≤ 0.25
WCII	≤ 0.25
ENIH	≤ 0.25
MRCK	≤ 0.25
MGLF	2.83
RFHY	≤ 0.25
MMCI	≤ 0.25
SCAE	8.81
QTYM	0.346
FFYM	≤ 0.25
RGYM	≤ 0.25

Variant	enrichment ratio
NGYM	≤ 0.25
QQYM	47.2
QQYN	≤ 0.25
MKYM	6.46
TKYM	25.3
QGYM	23.9
TGYM	26.5
TKYN	≤ 0.25
QQYI	≤ 0.25
LYSK	≤ 0.25
DGPS	≤ 0.25
NVIN	≤ 0.25
YLDS	≤ 0.25
TVAW	2.61
SNQY	2.66
VDNL	≤ 0.25
REKA	≤ 0.25
QEFM	18.2
QKFM	≤ 0.25
QRFM	≤ 0.25
STYM	0.458
QEYM	24.7
QDYM	≤ 0.25
GMSV	6.09

Variant	enrichment ratio
MLVP	≤ 0.25
NCCG	≤ 0.25
QAWH	31.4
HRWH	≤ 0.25
TGWH	19.8
KSWH	≤ 0.25
KAWH	≤ 0.25
TEWH	35.2
NAWH	≤ 0.25
NVWH	≤ 0.25
KCWH	≤ 0.25
TQWH	21.9
HPWH	≤ 0.25
NEWH	≤ 0.25
KQNP	≤ 0.25
RGWC	≤ 0.25
PCRT	≤ 0.25
DAYY	≤ 0.25
HSCT	≤ 0.25
VRFP	≤ 0.25
DLDP	≤ 0.25
DHCF	≤ 0.25
MCIR	≤ 0.25
TEYI	8.43

Variant	enrichment ratio
TENT	3.14
NELD	≤ 0.25
TEAT	17
TEVT	3.71
TELA	16.8
TEFT	5.71
MELD	≤ 0.25
TELT	14.5
TEET	≤ 0.25
TELD	13.4
TEWI	4.93
NHGP	≤ 0.25
KQPT	≤ 0.25
KTHI	≤ 0.25
QTDQ	≤ 0.25
GRFL	≤ 0.25
AWWN	≤ 0.25
HNIY	≤ 0.25
YESG	0.306
TELN	21.6
NELC	5.14
DELY	≤ 0.25
NELH	2.12
TELC	11.4

Variant	enrichment ratio
TELH	11.2
QELC	≤ 0.25
TEYN	3.14
TELY	15.5
HPLH	≤ 0.25
NELY	≤ 0.25
HPLN	≤ 0.25
KTRY	≤ 0.25
PMLD	≤ 0.25
APTN	≤ 0.25
TEAD	16.8
QGGT	8.36
QEGT	24.3
MEAS	3.94
QEAF	≤ 0.25
QEAD	≤ 0.25
TEAF	13.8
TEAA	2.61
MEAF	≤ 0.25
QEAS	10.1
TEAS	16.2
QRGT	≤ 0.25
EISC	≤ 0.25
KVKA	≤ 0.25

Variant	enrichment ratio
EFER	≤ 0.25
EFNA	≤ 0.25
IKFE	≤ 0.25
PTLL	≤ 0.25
SHIM	2.2
PILC	≤ 0.25
YTYS	≤ 0.25
TELW	≤ 0.25
NELL	≤ 0.25
NELF	≤ 0.25
MELF	0.528
TEYS	11.9
CDYS	≤ 0.25
MELL	3.52
TELS	12.5
TELF	12.2
TELP	≤ 0.25
TELL	16.9
PWMG	≤ 0.25
ETEG	≤ 0.25
ASGY	3.18
YDLK	≤ 0.25
MDNI	≤ 0.25
IQKP	≤ 0.25

Variant	enrichment ratio
VRDA	≤ 0.25
WIHY	≤ 0.25
FACS	≤ 0.25
ESAP	≤ 0.25
RPEH	≤ 0.25
TEGT	22.6
TELI	19.5
THGT	≤ 0.25
MELI	6.46
NHGT	≤ 0.25
QELI	≤ 0.25
ADTR	≤ 0.25
QRFP	≤ 0.25
VSPY	≤ 0.25
QFWC	17.1
TSWC	17.5
YAWC	≤ 0.25
QRWC	≤ 0.25
WIWC	≤ 0.25
MMWC	≤ 0.25
KAWC	≤ 0.25
LCWC	≤ 0.25
TAWC	11.3
QPWC	≤ 0.25

Variant	enrichment ratio
KSWC	≤ 0.25
TGWC	13.8
NPNK	≤ 0.25
MMHM	≤ 0.25
SCKK	≤ 0.25
TYID	≤ 0.25
LNTD	≤ 0.25
IKRA	≤ 0.25
QRQH	≤ 0.25
NYNA	≤ 0.25
MFGV	≤ 0.25
LNWC	≤ 0.25
TQWC	29.7
MNWC	11.8
HPWC	≤ 0.25
TEWC	33.2
TNWC	≤ 0.25
NRWC	≤ 0.25
NQWC	≤ 0.25
NEWC	≤ 0.25
FYWP	≤ 0.25
RAPP	≤ 0.25
TIYT	2.66
HIYY	≤ 0.25

Variant	enrichment ratio
IYRV	≤ 0.25
SKMA	3.27
WRFK	≤ 0.25
DFPC	≤ 0.25
YMWR	≤ 0.25
QPAI	≤ 0.25
YTAI	≤ 0.25
TPAI	≤ 0.25
MKAI	≤ 0.25
QAAI	12.7
MTAI	17.8
GKTK	≤ 0.25
YGMR	≤ 0.25
ACFV	≤ 0.25
HMTM	11.7
ISWM	≤ 0.25
KCLM	≤ 0.25
IALM	6.67
YCWM	≤ 0.25
YCLM	14.9
FCLM	12.7
YYLM	≤ 0.25
FVLM	8.14
HMGM	≤ 0.25

Variant	enrichment ratio
ISLM	12.9
HMPM	≤ 0.25
QYLA	≤ 0.25
RGIA	≤ 0.25
WTPQ	≤ 0.25
MDVM	8.67
PTAN	≤ 0.25
QCEP	≤ 0.25
CALR	≤ 0.25
WMFY	≤ 0.25
IQQW	≤ 0.25
VWEW	≤ 0.25
HMQF	≤ 0.25
YSKM	≤ 0.25
WFWG	≤ 0.25
GVAV	≤ 0.25
HSLM	22.1
TSLM	16.7
FSLM	19.2
HSFM	≤ 0.25
SSLM	17.1
KSLM	≤ 0.25
FQLM	1.74
HSLA	≤ 0.25

Variant	enrichment ratio
FFLM	≤ 0.25
SYLM	≤ 0.25
NSLM	7.81
QNNM	≤ 0.25
YPIG	≤ 0.25
PMYL	≤ 0.25
WVSG	≤ 0.25
GGKL	≤ 0.25
LPCH	≤ 0.25
RYCQ	≤ 0.25
HSWM	≤ 0.25
HSCK	≤ 0.25
MALM	9.02
HSTM	13.1
FAPM	0.451
FALM	17
AEWY	6.65
FPSQ	≤ 0.25
